G9a inh: inhibitors of human histone lysine methyltransferase G9a; G9a H3K9 monomethylation, AlphaScreen, 2 h; 350,000 compounds, 8.8% hits; Q96KQ7; Potency, µM (highest dose often 102 µM), usual class: inhibitors; further: nearly all actives have a fitted effect of over 75% in size
Target sequence (Q96KQ7 913-1193 limits assumed): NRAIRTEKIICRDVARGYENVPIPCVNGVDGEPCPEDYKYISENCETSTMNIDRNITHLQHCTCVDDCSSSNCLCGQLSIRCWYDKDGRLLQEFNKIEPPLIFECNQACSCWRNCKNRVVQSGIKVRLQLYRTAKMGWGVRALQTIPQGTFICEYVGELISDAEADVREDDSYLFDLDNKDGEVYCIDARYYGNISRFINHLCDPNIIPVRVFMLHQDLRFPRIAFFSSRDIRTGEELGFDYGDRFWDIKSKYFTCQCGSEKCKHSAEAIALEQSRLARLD
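G9a (20 nM) was preincubated 15 min with compound, then reacted 2 h at room temperature with 500 nM biotin-H3K9 peptide and 20 µM SAM. Monomethyl-H3K9 detected by AlphaScreen using anti-H3K9me1 antibody.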
JMJD2A Tudor: inhibitors of human JMJD2A Tudor domain; O75164; AlphaScreen JMJD2A-Tudor / H3K4me3 peptide binding; Potency, µM (top dose mostly 114 µM), hits mostly inhibitors; 390,000 compounds, 4.4% hits; further: nearly all actives have a fitted effect of over 50% in size
Sfp inh: inhibitors of Bacillus subtilis Sfp phosphopantetheinyl transferase | Q9F4F7 | Biochemical Sfp PPTase activity, qHTS | Potency, µM, actives largely listed as inhibitors | 310,000 compounds, 3.5% hits;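 further: the enzyme is Sfp with the accession as filed and its product quenches rhodamine fluorescence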
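Compounds were incubated with enzyme (final 15 nM) for 15 min at room temperature before substrate addition started the reaction. Fluorescence at 525 nm excitation, 598 nm emission was recorded immediately and after 30 minutes.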
L3MBTL1 inh: inhibitors of human L3MBTL1 | Q9Y468 | AlphaScreen L3MBTL1–H3K9me1 peptide binding | Potency, µM (highest dose often 57.1 µM), actives largely listed as inhibitors | 230,000 compounds, 0.66% hits | AID 485360; further: nearly all actives have a fitted effect of over 60% in size
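First, the protein-peptide complex forms for 30 min at room temperature (L3MBTL1 50 nM, biotinylated H3K9me1 peptide 75 nM). Next, compounds are pin-transferred and incubated 30 min. Finally, AlphaScreen beads are added and read after 30 min.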
BAZ2B block: BAZ2B (human) inhibition; AID 504333; Q9UIF8; 360,000 compounds, 4.4% hits; AlphaScreen BAZ2B-H3K14Ac peptide displacement; Potency, µM (doses to about 114 µM), actives largely listed as inhibitors; further: nearly all actives have a fitted effect of over 60% in size
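Compounds, titrated to a top concentration of 110 uM, were incubated 30 min at room temperature with preformed BAZ2B/acetyl-K14 H3 peptide complex (50 nM each). Proximity signal was measured by AlphaScreen after 20 min with beads.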
HP1b chromo inh: inhibitors of HP1-beta chromodomain binding to methylated histone tails. P83916. AlphaScreen HP1-beta / biotin-H3K9me3 peptide binding. Potency, µM (titrated, usually from 114 µM), hits mostly inhibitors. 390,000 compounds, 0.56% hits. AID 540317; further: nearly all actives have a fitted effect of over 70% in size
Target sequence (P83916 whole entry, looked up): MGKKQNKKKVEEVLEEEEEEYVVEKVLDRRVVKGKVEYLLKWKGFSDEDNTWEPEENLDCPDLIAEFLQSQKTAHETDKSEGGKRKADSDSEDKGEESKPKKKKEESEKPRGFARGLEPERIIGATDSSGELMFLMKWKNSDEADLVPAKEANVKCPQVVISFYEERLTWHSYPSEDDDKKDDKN
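Compound inhibition of the preformed complex between 50 nM HP1-beta and 50 nM biotinylated H3K9me3 peptide was read by AlphaScreen. Buffer was PBS pH 7.4 with 0.01% Tween-20. Incubations ran 30 min at room temperature, with 10 ug/mL donor/acceptor beads.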
Each line names hits and unclear results; the compound was inactive in the other large screens; ! = repeats disagree. A selection: hits, their analogues and other compounds. The true share with any hit is near 12%. The call rests on the fitted dose curve; in most records, active means well fitted curve in the direction sought with a large enough effect; inconclusive means small, poorly fitted or top-dose-only effect, or another doubt; inactive means no such curve, though single readings can be large; an effect the other way counts as inactive or inconclusive.

COCc1cc(=O)n2[nH]c(-c3ccsc3-n3c(C)ccc3C)cc2n1	Sfp inh 56.2µM, BAZ2B block inconclusive (no result: L3MBTL1 inh)
CC1CCc2c(sc(NC(=O)Cn3nc(C(F)(F)F)c4c3CCCCC4)c2C#N)C1 (configuration not stated)	G9a inh inconclusive, Sfp inh 50µM
C[N+]1(CCC(=O)c2ccccc2)CCCCC1	G9a inh 2µM, JMJD2A Tudor inconclusive, HP1b chromo inh inconclusive
CCOC(=O)c1sc2ccccc2c1S(=O)(=O)N1CCN(c2cccc(C)c2)C(C)C1 (configuration not stated)	BAZ2B block inconclusive (no result: Sfp inh, L3MBTL1 inh)
COc1cc(-c2ncc3ccccn23)cc(OC)c1OC	G9a inh 25.1µM, JMJD2A Tudor 11.2µM, Sfp inh 50.1µM, BAZ2B block 44.7µM, HP1b chromo inh 50.1µM (no result: L3MBTL1 inh)
CC(=O)N(C1=C(N2CCOCC2)C(=O)c2ccccc2C1=O)c1ccc(C(=O)O)cc1	G9a inh 40µM
Cc1cc(C)nc(SCC(=O)Nc2ccc(S(=O)(=O)Nc3ncccn3)cc2)n1	Sfp inh 13µM (no result: G9a inh)
O=C(N/N=C/c1cc2c(cc1Br)OCO2)c1cccnc1	none (no result: L3MBTL1 inh)
COc1cccc(-n2c(Cc3cc(=O)[nH]c(=O)[nH]3)nnc2SC(C)C)c1	G9a inh 40µM (no result: L3MBTL1 inh)
Cc1cc2c(cc1S(=O)(=O)Nc1cccc(C#N)c1)OCC(=O)N2	none (no result: Sfp inh, L3MBTL1 inh)
CCN1C(=O)S/C(=C\c2ccc(N3CCOCC3)cc2C)C1=O	G9a inh inconclusive
Cc1ccc2c(c1)NC(=O)C(CC(=O)N(C)Cc1ccccc1)O2 (configuration not stated)	G9a inh 50µM, Sfp inh inconclusive (no result: L3MBTL1 inh)
O=C(Cn1cc(CN(Cc2ccccc2)Cc2ccccc2)nn1)Nc1cc(C(F)(F)F)ccc1Cl	none (no result: G9a inh, Sfp inh, L3MBTL1 inh, BAZ2B block, HP1b chromo inh)
CCCn1c(-c2ccc(F)cc2)nc2c(NCC(C)(C)CN(C)C)nc(C)nc21	none (no result: G9a inh, JMJD2A Tudor, L3MBTL1 inh, BAZ2B block, HP1b chromo inh)
CCCn1c(NCc2ccc(N(C)C)cc2)nc2ccccc21	G9a inh 50µM, JMJD2A Tudor inconclusive, BAZ2B block inconclusive (no result: L3MBTL1 inh)
Cc1cccc(C(=O)Nc2onc(C)c2C#N)c1	JMJD2A Tudor 89.1µM, BAZ2B block inconclusive (no result: G9a inh)
CCCCOC(=O)CSc1nc2c(c(=O)[nH]c(=O)n2C)n1C/C=C(\C)Cl	G9a inh 16µM
CCCCn1c(=N)n(CC(O)c2ccccc2)c2ccccc21 (configuration not stated)	Sfp inh inconclusive (no result: G9a inh, L3MBTL1 inh)
Cc1cc(=O)n2nc(N3CCC(C(=O)Nc4ccc(C)c(Cl)c4)CC3)sc2n1	none (no result: Sfp inh, L3MBTL1 inh)
CCCCCn1c(SCC(=O)OC)nc2c1c(=O)[nH]c(=O)n2C	none (no result: L3MBTL1 inh)
O=C1/C(=C\c2ccccc2)CN(C(=O)CCN2CCCCC2)C/C1=C/c1ccccc1	none (no result: G9a inh, Sfp inh, L3MBTL1 inh, BAZ2B block)
Cc1nc(SCC(=O)NCc2ccco2)nc(C)c1C	G9a inh inconclusive, Sfp inh 50µM
COc1ccc(NC(=O)c2oc3ccccc3c2NC(=O)c2cc(C)cc(C)c2)c(OC)c1	none (no result: Sfp inh, L3MBTL1 inh)
Cc1cc(=O)[nH]c(NN=C2CCCCC2C)n1 (configuration not stated)	JMJD2A Tudor 0.891µM (no result: G9a inh, Sfp inh, L3MBTL1 inh, BAZ2B block)
COc1ccc(C2/C(=C(\O)c3ccc4c(c3)OCCO4)C(=O)C(=O)N2Cc2cccnc2)cc1 (configuration not stated)	none (no result: L3MBTL1 inh)
O=C(Nc1nc(-c2ccccn2)cs1)c1ccccc1-n1cnnn1	G9a inh 10µM, JMJD2A Tudor inconclusive, Sfp inh 16µM, L3MBTL1 inh 20µM, BAZ2B block 22µM
CCOC(=O)c1c(Oc2ccc(OC)cc2)nnc(-c2ccccc2)c1-c1ccccc1	none (no result: Sfp inh, L3MBTL1 inh)
CCN(CC)S(=O)(=O)c1ccc(N2CCOCC2)c(NS(=O)(=O)c2ccc(C(C)C)cc2)c1	JMJD2A Tudor 25.1µM, HP1b chromo inh inconclusive
CCCc1ccc(S(=O)(=O)N2CCN(Cc3ccco3)CC2)cc1	none (no result: G9a inh, L3MBTL1 inh)
COc1cccc(CN2CC34CC(c5ccc(C(C)=O)cc5)C(CC3S2(=O)=O)O4)c1 (configuration not stated)	none (no result: G9a inh, L3MBTL1 inh, BAZ2B block)
CSCCC(C(=O)NCc1cccs1)N1C(=O)c2ccccc2C1=O (configuration not stated)	none (no result: L3MBTL1 inh)
COc1ccc(CCNC(=O)COC(=O)Cc2ccccc2[N+](=O)[O-])cc1	none (no result: G9a inh, Sfp inh, BAZ2B block)
N#C/C(=C\c1coc2ccccc2c1=O)C(N)=S	G9a inh 1.8µM, L3MBTL1 inh inconclusive, BAZ2B block inconclusive, HP1b chromo inh inconclusive
COc1cc(/C=N/Nc2ccc(F)cc2F)cc(OC)c1OC	G9a inh 1.78µM
Oc1cc2c(cc1C(c1ccc(Br)cc1)N1CCCC1)OCO2 (configuration not stated)	G9a inh 1.58µM, JMJD2A Tudor 7.94µM, Sfp inh 17.8µM, L3MBTL1 inh inconclusive, BAZ2B block 39.8µM, HP1b chromo inh 15.8µM
CCC1CCCCN1C(=S)NC(=O)c1ccc([N+](=O)[O-])cc1 (configuration not stated)	G9a inh inconclusive, JMJD2A Tudor inconclusive, BAZ2B block 70.8µM
COC(=O)C1=C(C)N(c2cc(C)cc(C)c2)/C(=C/c2ccc(O)cc2)C1=O	G9a inh inconclusive, Sfp inh 45µM (no result: L3MBTL1 inh)
Oc1cccc(/C=N/NC(=S)Nc2cccnc2)c1O	G9a inh 11µM, JMJD2A Tudor 20µM, Sfp inh inconclusive, L3MBTL1 inh 4µM, BAZ2B block 5.6µM
CCS(=O)(=O)N1CC(=O)N(c2ccc(C)c(C)c2)C(C)(C(=O)NC2CCCCC2)C1 (configuration not stated)	none (no result: Sfp inh, L3MBTL1 inh)
Cc1ccc(NC(=O)N2CCC(CN3CCCCCC3)CC2)c(Cl)c1	G9a inh inconclusive (no result: Sfp inh, L3MBTL1 inh)
Nc1ccc(N2CCOCC2)c(Cl)c1	G9a inh inconclusive
O=S(=O)(c1ccccc1)c1nc(-c2ccco2)oc1NCCN1CCOCC1	G9a inh inconclusive, Sfp inh inconclusive (no result: L3MBTL1 inh)

Assay outcomes (PubChem)
